Results filed as inconclusive are left out. Where a call stands in place of a potency, no number is given. Activity calls are given as the source filed them. Calls come from the whole dose curve; as a rule, active = well fitted curve in the direction sought with a large enough effect; inconclusive = small, poorly fitted or top-dose-only effect, or another doubt; inactive = no such curve, though single readings can be large; an effect the other way counts as inactive or inconclusive.
Assays:
[1] = P-glycoprotein substrates identified in KB-8-5-11 adenocarcinoma cell line, qHTS therapeutic library screen (AID 1346987); conditions: outcome: dose series up to 44.5 µM unless noted; note: series mostly up to about 44 µM; nearly all actives have a fitted effect of over 65% in size
Method in brief: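 Human cervical adenocarcinoma KB-8-5-11 cells, selected in colchicine to over-express P-gp and assayed without it, were exposed for 72 h to titrated compounds. An ATP-based luminescent viability signal gave AC50.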

[2] = qHTS assay to identify small molecule inhibitors of chordoma cells - UCH-2 (AID 1259356); note: series mostly up to about 46 µM
[3] = NS1 protein of Zika virus - qHTS assay to identify small molecule inhibitors in human HEK 293 cells (AID 1347053); note: series mostly up to about 46 µM; nearly all actives have a fitted effect of over 55% in size
Method in brief: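 Readout was TR-FRET using paired anti-NS1 antibodies after 24 h infection of HEK 293 cells with ZIKV MR766 (MOI = 0.5). Compound preceded virus by 1 h; reduced signal reflects lower NS1 expression.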

[4] = qHTS of pediatric cancer cell lines to identify multiple opportunities for drug repurposing: Primary screen for TC32 cells (AID 1347089); note: nearly all actives have a fitted effect of over 60% in size
Method in brief: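 A viability screen of TC32 cells was run over 48 h, with primary MIPE doses spanning 0.78 nM–46 µM and NPC doses 0.59 nM–46 µM. ATP luminescence (CellTiter-Glo) served as the read-out.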

[5] = qHTS of pediatric cancer cell lines to identify multiple opportunities for drug repurposing: Primary screen for DAOY cells (AID 1347090); note: series mostly up to about 46 µM; nearly all actives have a fitted effect of over 55% in size
Method in brief: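 Viability measured as metabolically active cells via CellTiter-Glo luminescence following 48 hours of compound exposure, 11-point dilutions in confirmatory testing. 500-1,000 cells/well plated 5 hours before dosing; controls were DMSO and 2.3 µM bortezomib.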

[6] = qHTS of pediatric cancer cell lines to identify multiple opportunities for drug repurposing: Primary screen for A673 cells (AID 1347092); note: nearly all actives have a fitted effect of over 45% in size
Method in brief: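 Titration-based qHTS on A673 cells: MIPE compounds spanned 11 points (0.78 nM to 46 µM final), NPC compounds 8 points (0.59 nM to 46 µM final). Viability after 48 h was measured by ATP luminescence.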

[7] = qHTS of pediatric cancer cell lines to identify multiple opportunities for drug repurposing: Primary screen for SK-N-MC cells (AID 1347093); note: series mostly up to about 46 µM
Method in brief: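 Metabolically active cells were quantified by ATP-dependent luminescence (CellTiter-Glo, 15 min at room temperature) following 48 h treatment. Cells had been plated at 500-1,000 per well and settled for 5 h beforehand.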

[8] = qHTS of pediatric cancer cell lines to identify multiple opportunities for drug repurposing: Primary screen for NB-EBc1 cells (AID 1347095)
Method in brief: (§1)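 500-1,000 cells/well; 5 h pre-incubation 37 °C/5% CO2; compound pinned; 48 h; CellTiter-Glo, 15 min RT; luminescence. MIPE 11-pt from 0.78 nM, NPC 8-pt from 0.59 nM final. Bortezomib 2.3 µM final as positive control.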

[9] = qHTS of pediatric cancer cell lines to identify multiple opportunities for drug repurposing: Primary screen for U-2 OS cells (AID 1347096); note: nearly all actives have a fitted effect of over 50% in size
Method in brief: (§2)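 Viability after 48 h compound treatment at 37C, 500-1,000 cells/well, read as ATP luminescence with CellTiter-Glo. Primary screens used 11-point (MIPE, 0.78 nM-46 µM) or 8-point (NPC, 0.59 nM-46 µM) final concentrations; follow-up screens used 11-point dilutions.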

[10] = qHTS of pediatric cancer cell lines to identify multiple opportunities for drug repurposing: Primary screen for Saos-2 cells (AID 1347097); note: potency is the fitted concentration of half-maximal effect; nearly all actives have a fitted effect of over 40% in size
Method in brief: as §1

[11] = qHTS of pediatric cancer cell lines to identify multiple opportunities for drug repurposing: Primary screen for SK-N-SH cells (AID 1347098);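 note: DMSO served as neutral control and bortezomib at 2.3 µM as positive control; nearly all actives have a fitted effect of over 65% in size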
Method in brief: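 Cells (500-1,000/well) rested 5 h, then received compounds for 48 h; metabolically active cells were measured by CellTiter-Glo luminescence. Final concentrations spanned up to 46 µM (MIPE, 11-point) or 0.59 nM-46 µM (NPC, 8-point) in primary screens, 11-point in follow-ups.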

[12] = qHTS of pediatric cancer cell lines to identify multiple opportunities for drug repurposing: Primary screen for NB1643 cells (AID 1347099); note: nearly all actives have a fitted effect of over 50% in size
Method in brief: as §1

[13] = qHTS of pediatric cancer cell lines to identify multiple opportunities for drug repurposing: Primary screen for LAN-5 cells (AID 1347100)
Method in brief: as §2

With `Cc1ccc(S(=O)(=O)NCl)cc1` the Potency [1] was “inactive”.

For `O=C1c2ccccc2C(=O)c2c1ccc(O)c2O`, the Potency [2] was “inactive”, the outcome [3] was “inactive” and the outcome [4] was “inactive”. For the same compound, the outcome [5] was “inactive”, the Potency [6] was “inactive” and the Potency [7] was “inactive”. The outcome [8] was “inactive”, the outcome [9] was “inactive” and the Potency [10] was 23.7 µM (active). For the same compound, the outcome [11] was “inactive”, the outcome [12] was “inactive” and the outcome [13] was “inactive”.

For `CCN(CC)CCOC[C@H]1O[C@@H](O)[C@H](OCCN(CC)CC)[C@@H](O)[C@@H]1O`, the Potency [1] was “inactive”.

With `O=C(O)Cc1nn(Cc2ccc(Br)cc2F)c(=O)c2ccccc12` the Potency [1] was “inactive”.

In the case of `OCC1(CO)COC(C(Cl)(Cl)Cl)OC1`, the Potency [1] is reported as “inactive”.

For `CO[C@@]1(NC(=O)C2SC(=C(C(N)=O)C(=O)O)S2)C(=O)N2C(C(=O)O)=C(CSc3nnnn3C)CS[C@@H]21` (stereo partly drawn), the Potency [1] was “inactive”.

With `O=C1CCC(=O)N1CO` the Potency [1] was “inactive”.

For `CC(C)Cc1ccc([C@@H](C)C(=O)NS(C)(=O)=O)cc1`, the Potency [1] was “inactive”.

With `Cc1c(C)c2c(c(C)c1OC(=O)CCC(=O)O)CC[C@@](C)(CCC[C@H](C)CCC[C@H](C)CCCC(C)C)O2` the Potency [1] was “inactive”.

In the case of `CC(C)C[C@H](NC(=O)[C@@H](Cc1c[nH]c2ccccc12)NC(=O)[C@H](Cc1ccc(O)cc1)NC(=O)[C@H](CO)NC(=O)[C@H](Cc1c[nH]c2ccccc12)NC(=O)[C@H](Cc1cnc[nH]1)NC(=O)[C@@H]1CCC(=O)N1)C(=O)N[C@@H](CCCN=C(N)N)C(=O)N1CCC[C@@H]1C(=O)NCC(N)=O`, the Potency [1] is reported as “inactive”.

In the case of `Cc1nc(NS(=O)(=O)c2ccc(N)cc2)nc(C)c1Br`, the Potency [1] is reported as “inactive”.

For `CC[C@H]1OC(=O)[C@H](C)[C@@H](O[C@H]2C[C@@](C)(OC)[C@@H](O)[C@H](C)O2)C(C)[C@@H](O[C@@H]2O[C@H](C)C[C@H](N(C)C)[C@@H]2O)[C@](C)(OC)C[C@@H](C)C(=O)[C@H](C)[C@@H](O)[C@]1(C)O` (stereo partly drawn), the Potency [1] was “inactive”.

Reference: PubChem BioAssay (NCATS)
